Reference: PubChem BioAssay AID763 (NMMLSC, 2007)
Active and inactive are the calls of the source. No rule for the calls is given here.

target: fMet-Leu-Phe receptor (Homo sapiens) (UniProt P21462); assay: human FPR1 ligand displacement single-point test – cell-based, single concentration, selectivity assay for FPRL1 ligand SAR project, SAR follow-up (AID 763); conditions: FPR1-expressing cells, fluorescent ligand binding inhibition, active compounds read high; at 5.4 µM unless noted
Sequence (P21462 whole entry, looked up): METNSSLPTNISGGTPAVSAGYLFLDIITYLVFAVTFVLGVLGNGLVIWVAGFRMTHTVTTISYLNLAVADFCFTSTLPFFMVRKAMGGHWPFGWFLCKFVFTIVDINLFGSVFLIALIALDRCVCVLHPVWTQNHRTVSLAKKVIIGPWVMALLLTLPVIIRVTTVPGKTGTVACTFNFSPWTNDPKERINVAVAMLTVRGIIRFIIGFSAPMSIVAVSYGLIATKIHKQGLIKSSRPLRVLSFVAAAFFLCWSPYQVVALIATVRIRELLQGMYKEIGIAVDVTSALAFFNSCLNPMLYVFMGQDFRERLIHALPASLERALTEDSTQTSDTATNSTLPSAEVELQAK

inhibition, inactive:
COc1ccccc1-c1cc(C(F)(F)F)nc(N2CCN(C)CC2)n1 5% [at 6.3 µM]
CCOCC(=O)Nc1cc(-c2cn3cccnc3n2)ccc1OC 2.3% [at 6.8 µM]
COc1ccc(-c2cn3cccnc3n2)cc1NC(=O)c1ccc(Cl)cc1 -0.5% [at 5.9 µM]
COc1ccc(-c2cn3cccnc3n2)cc1NC(=O)c1ccccc1F 2.4% [at 6.1 µM]
Cc1ccccc1C(=O)N1CCN(c2nc(-c3ccccc3)c3cc(Cl)ccc3n2)CC1 -3.4% [at 5 µM]
FC(F)(F)c1cc(-c2ccccc2)nc(N2CCN(Cc3ccccc3)CC2)n1 -9.1% [at 5.6 µM]
Clc1cccc(-c2nc(N3CCN(c4ccccc4)CC3)nc3c2COc2ccccc2-3)c1 -0.5% [at 4.9 µM]
CCC(CC)C(=O)Nc1cc(-c2cn3cccnc3n2)ccc1OC -5.9% [at 6.6 µM]
COc1cc(OC)cc(C(=O)Nc2cc(-c3cn4cccnc4n3)ccc2OC)c1 4.4% [at 5.5 µM]
Cc1ccc(-c2cn3cccnc3n2)cc1NC(=O)C(C)C 3.7% [at 7.6 µM]
CCOC(=O)N1CCN(c2nc(-c3ccccc3)c3ccccc3n2)CC1 3.6% [at 6.1 µM]
COc1ccc(-c2cc(C(F)(F)F)nc(N3CCN(C(c4ccccc4)c4ccccc4)CC3)n2)cc1OC -2.6% [at 4.2 µM]
COc1ccc(-c2cn3cccnc3n2)cc1NC(=O)c1cccc(Br)c1 0.1% [at 5.3 µM]
O=C(O)CCCC(=O)N1CCN(c2nc(-c3ccccc3)c3cc(Br)ccc3n2)CC1 -1.2% [at 4.6 µM]
CCOc1cc(C(=O)Nc2cc(-c3cn4cccnc4n3)ccc2OC)cc(OCC)c1OCC 0% [at 4.7 µM]
O=C(C1CCCCC1)N1CCN(c2nc(-c3ccccc3Cl)c3cc(Br)ccc3n2)CC1 3.4% [at 4.3 µM]
Cc1c(-c2cccc(NC(=O)C(C)(C)C)c2)nc2ncccn12 4.9% [at 7.2 µM]
COc1ccccc1N1CCN(c2nc(-c3ccc(F)cc3)cc(C(F)(F)F)n2)CC1 -1.1% [at 5.1 µM]
CCC(=O)Nc1cccc(-c2cn3cccnc3n2)c1 -0.2% [at 8.3 µM]
COc1ccc(-c2cn3cccnc3n2)cc1NC(=O)c1cc(Br)ccc1Cl -4% [at 4.9 µM]
COc1ccc(-c2cc(C(F)(F)F)nc(N3CCN(Cc4ccccc4)CC3)n2)cc1OC 4.7% [at 4.9 µM]
COc1ccc(-c2cn3cccnc3n2)cc1NC(=O)c1ccccc1Br 0.1% [at 5.3 µM]
COc1ccc(-c2cn3cccnc3n2)cc1NC(=O)c1ccc(Br)cc1 -0.1% [at 5.3 µM]
FC(F)(F)c1cc(-c2ccccc2)nc(N2CCN(c3ccccc3)CC2)n1 2.9% [at 5.8 µM]
O=C(O)CCCC(=O)N1CCN(c2nc(-c3ccccc3)c3ccccc3n2)CC1 -2.1% [at 5.5 µM]
CN1CCN(c2nc(-c3ccccc3)c3cc(Cl)ccc3n2)CC1 6.1% [at 6.6 µM]
COc1ccc(-c2cn3cccnc3n2)cc1NC(=O)c1ccc(C)c(C)c1 -2.6% [at 6 µM]
CCOC(=O)N1CCN(c2nc(-c3ccc(F)cc3)cc(C(F)(F)F)n2)CC1 0.3% [at 5.6 µM]
FC(F)(F)c1cc(-c2ccc(Cl)cc2)nc(N2CCN(C(c3ccccc3)c3ccccc3)CC2)n1 2.8% [at 4.4 µM]
O=C(c1cccc(F)c1)N1CCN(c2nc(-c3ccc(F)cc3)cc(C(F)(F)F)n2)CC1 -0.1% [at 5 µM]
COc1ccc(-c2cn3cccnc3n2)cc1NC(=O)C(C)C -8.8% [at 7.2 µM]
COc1ccc(CC(=O)Nc2cc(-c3cn4cccnc4n3)ccc2OC)cc1 -1.7% [at 5.7 µM]
C/C=C\C(=O)Nc1cc(-c2cn3cccnc3n2)ccc1OC 4% [at 7.2 µM]
